Experimental data taken from the supplement of paper PMC10849652.
Of roughly 7,900 targets only a part is listed; those with a hit were picked by preference. About 0.6% of all pairs of compound and target were hits.

How the values were obtained:
Assay in all cases: log2 fold change, soluble protein after heating vs DMSO (PISA); higher = thermal stabilisation; K562 cells, 10 uM, 30 min; active = over 0.2 and 3.5 SD of the protein, either way, in both replicates (recomputed)
[1] = compound: COC1=CC=C(C=C1)CN2C=CC3=C2C=C(C=C3)C(=O)NO
How it was run: (§1)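 K562 cells at 2×10^6 cells/mL were treated for 30 min with 10 μM compound, and aliquots were heated for 3 min over 48°C-58°C before pooling. Extraction used PBS with 0.5% NP-40 at 4°C, and soluble protein was the supernatant after 21,000xg for 90 min, measured by TMTpro 16plex LC-MS/MS with channel sums equalised. Thermal stability values, relative to control samples and from duplicates, are log2 fold changes.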

filanesib = compound: CON(C)C(=O)N1N=C(c2cc(F)ccc2F)S[C@@]1(CCCN)c1ccccc1 [filanesib]
How it was run: as §1

zotarolimus = compound: CO[C@H]1C[C@@H]2CC[C@@H](C)[C@@](O)(O2)C(=O)C(=O)N2CCCC[C@H]2C(=O)O[C@H]([C@H](C)C[C@@H]2CC[C@H](n3cnnn3)[C@H](OC)C2)CC(=O)[C@H](C)/C=C(\C)[C@@H](O)[C@@H](OC)C(=O)[C@H](C)C[C@H](C)/C=C/C=C/C=C/1C [zotarolimus]
How it was run: as §1

idasanutlin = compound: COc1cc(C(=O)O)ccc1NC(=O)[C@@H]1N[C@@H](CC(C)(C)C)[C@](C#N)(c2ccc(Cl)cc2F)[C@H]1c1cccc(Cl)c1F [idasanutlin]
How it was run: as §1

alisertib = compound: COc1cc(Nc2ncc3c(n2)-c2ccc(Cl)cc2C(c2c(F)cccc2OC)=NC3)ccc1C(=O)O [alisertib]
How it was run: as §1

[2] = compound: COc1cc2nc(-c3cc(F)ccc3O)nc(N[C@@H]3CNC[C@H]3C(C)(C)O)c2cc1OC
How it was run: as §1

gefitinib = compound: COc1cc2ncnc(Nc3ccc(F)c(Cl)c3)c2cc1OCCCN1CCOCC1 [gefitinib]
How it was run: as §1

[3] = compound: COc1cccc2cc(-c3nc([C@H]4CC[C@H](C(=O)O)CC4)n4ncnc(N)c34)[nH]c12
How it was run: as §1

lapatinib = compound: CS(=O)(=O)CCNCc1ccc(-c2ccc3ncnc(Nc4ccc(OCc5cccc(F)c5)c(Cl)c4)c3c2)o1 [lapatinib]
How it was run: as §1

pictilisib = compound: CS(=O)(=O)N1CCN(Cc2cc3nc(-c4cccc5[nH]ncc45)nc(N4CCOCC4)c3s2)CC1 [pictilisib]
How it was run: as §1

[4] = compound: CS(=O)(=O)c1ccc(-c2cnc(N)c(C(=O)Nc3ccccc3)n2)cc1
How it was run: as §1

crizotinib = compound: C[C@@H](Oc1cc(-c2cnn(C3CCNCC3)c2)cnc1N)c1c(Cl)ccc(F)c1Cl [crizotinib]
How it was run: as §1

[5] = compound: C[C@@H]1COCCN1C2=NC(=NC(=C2)C3(CC3)S(=O)(=O)C)C4=C5C=CNC5=CC=C4
How it was run: as §1

[6] = compound: C[C@H](C1=CC=C(C=C1)C(=O)NC2=C3C=CNC3=NC=C2)N
How it was run: as §1

duvelisib = compound: C[C@H](Nc1ncnc2nc[nH]c12)c1cc2cccc(Cl)c2c(=O)n1-c1ccccc1 [duvelisib]
How it was run: as §1

gandotinib = compound: Cc1cc(Nc2cc(CN3CCOCC3)c3nc(C)c(Cc4ccc(Cl)cc4F)n3n2)n[nH]1 [gandotinib]
How it was run: as §1

tozasertib = compound: Cc1cc(Nc2cc(N3CCN(C)CC3)nc(Sc3ccc(NC(=O)C4CC4)cc3)n2)n[nH]1 [tozasertib]
How it was run: as §1

[7] = compound: Cc1cc(SCc2sc(-c3ccc(C(F)(F)F)cc3)nc2C)ccc1OCC(=O)O
How it was run: as §1

doramapimod = compound: Cc1ccc(-n2nc(C(C)(C)C)cc2NC(=O)Nc2ccc(OCCN3CCOCC3)c3ccccc23)cc1 [doramapimod]
How it was run: as §1

ispinesib = compound: Cc1ccc(C(=O)N(CCCN)[C@@H](c2nc3cc(Cl)ccc3c(=O)n2Cc2ccccc2)C(C)C)cc1 [ispinesib]
How it was run: as §1

Measured: log2 fold change

HBA1 (UniProt P69905)
Sequence of UniProt P69905 (P69905 whole entry, looked up): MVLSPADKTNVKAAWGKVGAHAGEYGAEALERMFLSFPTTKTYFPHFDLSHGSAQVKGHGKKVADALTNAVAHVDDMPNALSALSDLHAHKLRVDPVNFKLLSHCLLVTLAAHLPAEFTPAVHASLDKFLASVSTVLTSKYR
inactive: [1] -0.037 | filanesib 0.02 | zotarolimus 0.068 | idasanutlin -0.044 | alisertib -0.093 | [2] -0.154 | gefitinib 0.032 | [3] 0.079 | lapatinib 0.036 | pictilisib -0.088 | [4] 0.009 | crizotinib 0.097 | [5] 0.213 | [6] -0.058 | duvelisib 0.094 | gandotinib 0.025 | tozasertib 0.081 | [7] 0.004 | doramapimod 0 | ispinesib 0.24

FBXO42 (UniProt Q6P3S6)
Sequence of UniProt Q6P3S6 (Q6P3S6 whole entry, looked up): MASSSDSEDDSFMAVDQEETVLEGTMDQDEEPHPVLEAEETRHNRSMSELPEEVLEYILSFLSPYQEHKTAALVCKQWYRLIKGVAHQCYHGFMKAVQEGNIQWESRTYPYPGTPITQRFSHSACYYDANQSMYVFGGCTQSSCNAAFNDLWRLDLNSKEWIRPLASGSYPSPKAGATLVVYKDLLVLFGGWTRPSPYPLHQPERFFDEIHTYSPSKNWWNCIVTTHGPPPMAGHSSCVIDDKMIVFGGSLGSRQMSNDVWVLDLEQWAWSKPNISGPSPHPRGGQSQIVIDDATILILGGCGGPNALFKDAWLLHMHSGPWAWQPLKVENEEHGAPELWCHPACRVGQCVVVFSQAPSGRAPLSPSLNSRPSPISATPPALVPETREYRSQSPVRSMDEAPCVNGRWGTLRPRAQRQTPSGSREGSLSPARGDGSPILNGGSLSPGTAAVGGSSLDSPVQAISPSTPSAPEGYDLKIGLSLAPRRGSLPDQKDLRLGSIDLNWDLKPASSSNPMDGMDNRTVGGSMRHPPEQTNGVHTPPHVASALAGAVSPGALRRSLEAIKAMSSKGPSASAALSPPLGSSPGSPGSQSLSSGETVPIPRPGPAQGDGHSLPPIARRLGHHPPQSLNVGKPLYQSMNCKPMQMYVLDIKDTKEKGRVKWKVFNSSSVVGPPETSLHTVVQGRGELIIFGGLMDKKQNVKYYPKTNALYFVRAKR
active: crizotinib 0.4
inactive: [1] -0.037 | filanesib 0.011 | zotarolimus 0.025 | idasanutlin 0.009 | alisertib 0.047 | [2] -0.054 | gefitinib 0.036 | [3] 0.07 | lapatinib 0.063 | pictilisib -0.088 | [4] 0.077 | [5] 0.127 | [6] -0.064 | duvelisib 0.076 | gandotinib -0.022 | tozasertib 0.105 | [7] 0.063 | doramapimod 0.01 | ispinesib -0.015

FLNA (UniProt P21333)
inactive: [1] 0.042 | filanesib 0.026 | zotarolimus 0.043 | idasanutlin -0.066 | alisertib 0.036 | [2] 0.039 | gefitinib 0.03 | [3] -0.095 | lapatinib -0.049 | pictilisib 0.031 | [4] 0.014 | crizotinib -0.078 | [5] -0.01 | [6] 0.04 | duvelisib -0.014 | gandotinib -0.045 | tozasertib 0.108 | [7] 0.127 | doramapimod -0.013 | ispinesib -0.025

H2AFX (UniProt P16104)
inactive: [1] -0.06 | filanesib 0.393 | zotarolimus -0.3 | idasanutlin 0.484 | alisertib -0.007 | [2] -0.136 | gefitinib 0.049 | [3] -0.361 | lapatinib 0.054 | pictilisib -0.215 | [4] -0.09 | crizotinib -0.096 | [5] -0.39 | [6] 0.479 | duvelisib -0.128 | gandotinib 0.087 | tozasertib 0.073 | [7] -0.078 | doramapimod 0.348 | ispinesib -0.222

FDFT1 (UniProt P37268)
Sequence of UniProt P37268 (P37268 whole entry, looked up): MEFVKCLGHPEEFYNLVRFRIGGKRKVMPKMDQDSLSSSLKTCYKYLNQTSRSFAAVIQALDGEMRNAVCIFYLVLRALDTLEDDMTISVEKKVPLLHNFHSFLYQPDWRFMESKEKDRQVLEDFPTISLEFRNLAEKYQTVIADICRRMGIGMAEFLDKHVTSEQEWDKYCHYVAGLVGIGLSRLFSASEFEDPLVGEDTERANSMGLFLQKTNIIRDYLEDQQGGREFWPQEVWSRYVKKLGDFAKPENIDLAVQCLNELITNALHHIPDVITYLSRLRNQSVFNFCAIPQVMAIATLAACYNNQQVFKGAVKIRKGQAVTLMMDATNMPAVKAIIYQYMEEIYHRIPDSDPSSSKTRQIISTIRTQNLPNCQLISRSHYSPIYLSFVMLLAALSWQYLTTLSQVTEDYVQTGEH
active: filanesib 0.401 | duvelisib 0.32
inactive: [1] 0.123 | zotarolimus 0.014 | idasanutlin 0.013 | alisertib 0.008 | [2] -0.052 | gefitinib -0.01 | [3] 0.042 | lapatinib -0.023 | pictilisib 0 | [4] -0.009 | crizotinib 0.105 | [5] -0.032 | [6] -0.065 | gandotinib 0.061 | tozasertib -0.032 | [7] 0.174 | doramapimod 0.02 | ispinesib 0.077

HMGB3 (UniProt O15347)
Sequence of UniProt O15347 (O15347 whole entry, looked up): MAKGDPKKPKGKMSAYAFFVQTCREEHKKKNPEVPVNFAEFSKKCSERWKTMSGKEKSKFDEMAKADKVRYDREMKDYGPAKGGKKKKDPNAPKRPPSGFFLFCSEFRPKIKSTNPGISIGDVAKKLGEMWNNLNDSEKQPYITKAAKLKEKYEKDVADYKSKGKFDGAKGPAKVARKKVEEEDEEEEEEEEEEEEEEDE
inactive: [1] 0.037 | filanesib -0.001 | zotarolimus 0.012 | idasanutlin 0.045 | alisertib -0.064 | [2] -0.031 | gefitinib -0.033 | [3] 0 | lapatinib 0.062 | pictilisib -0.044 | [4] 0.045 | crizotinib 0.026 | [5] -0.018 | [6] -0.071 | duvelisib 0.01 | gandotinib 0.01 | tozasertib 0.029 | [7] -0.001 | doramapimod 0.002 | ispinesib 0.1

GLCCI1 (UniProt Q86VQ1)
Sequence of UniProt Q86VQ1 (Q86VQ1 whole entry, looked up): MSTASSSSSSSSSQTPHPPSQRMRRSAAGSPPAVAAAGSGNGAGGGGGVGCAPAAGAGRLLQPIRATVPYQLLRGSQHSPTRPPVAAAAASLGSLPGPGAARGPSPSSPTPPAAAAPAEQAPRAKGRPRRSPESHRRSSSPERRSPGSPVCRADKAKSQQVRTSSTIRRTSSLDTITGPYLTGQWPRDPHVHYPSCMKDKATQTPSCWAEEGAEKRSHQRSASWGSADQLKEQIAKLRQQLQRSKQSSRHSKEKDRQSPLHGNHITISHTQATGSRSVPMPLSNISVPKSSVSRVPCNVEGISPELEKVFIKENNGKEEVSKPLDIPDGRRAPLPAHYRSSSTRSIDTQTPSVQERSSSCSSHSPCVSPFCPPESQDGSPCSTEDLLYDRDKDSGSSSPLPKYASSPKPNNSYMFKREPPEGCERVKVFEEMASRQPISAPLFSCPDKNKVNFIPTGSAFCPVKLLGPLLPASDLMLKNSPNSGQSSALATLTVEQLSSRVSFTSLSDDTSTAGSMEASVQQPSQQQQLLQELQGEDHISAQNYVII
inactive: [1] 0.009 | filanesib 0.052 | zotarolimus 0.067 | idasanutlin 0.11 | alisertib -0.025 | [2] -0.096 | gefitinib 0.109 | [3] 0.083 | lapatinib -0.02 | pictilisib -0.039 | [4] -0.008 | crizotinib 0.045 | [5] 0.024 | [6] 0.026 | duvelisib 0.023 | gandotinib 0.079 | tozasertib 0.009 | [7] 0.044 | doramapimod -0.032 | ispinesib 0.239

GMEB2 (UniProt Q9UKD1)
Sequence of UniProt Q9UKD1 (Q9UKD1 whole entry, looked up): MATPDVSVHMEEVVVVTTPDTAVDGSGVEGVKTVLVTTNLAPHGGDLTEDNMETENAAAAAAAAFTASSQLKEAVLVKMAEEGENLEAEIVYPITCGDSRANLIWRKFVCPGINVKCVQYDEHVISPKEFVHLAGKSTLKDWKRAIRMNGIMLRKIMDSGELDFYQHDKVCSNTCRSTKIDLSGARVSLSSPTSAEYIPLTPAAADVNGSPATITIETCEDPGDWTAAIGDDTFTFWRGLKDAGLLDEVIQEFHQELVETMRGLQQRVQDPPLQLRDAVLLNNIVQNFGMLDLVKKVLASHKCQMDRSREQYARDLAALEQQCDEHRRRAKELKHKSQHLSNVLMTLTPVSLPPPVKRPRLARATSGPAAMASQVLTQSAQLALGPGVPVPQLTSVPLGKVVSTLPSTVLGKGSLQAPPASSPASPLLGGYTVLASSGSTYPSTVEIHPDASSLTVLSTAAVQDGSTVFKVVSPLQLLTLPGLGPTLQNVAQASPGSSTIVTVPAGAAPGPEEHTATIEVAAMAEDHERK
inactive: [1] -0.027 | filanesib 0.04 | zotarolimus 0.03 | idasanutlin 0.073 | alisertib -0.009 | [2] 0.053 | gefitinib 0.038 | [3] 0.027 | lapatinib -0.022 | pictilisib 0.101 | [4] -0.012 | crizotinib 0.041 | [5] -0.063 | [6] -0.09 | duvelisib -0.028 | gandotinib -0.001 | tozasertib 0.051 | [7] 0.009 | doramapimod 0.053 | ispinesib 0.071

GALK1 isoform 2 (UniProt P51570)
Sequence of UniProt P51570 (P51570 whole entry, looked up): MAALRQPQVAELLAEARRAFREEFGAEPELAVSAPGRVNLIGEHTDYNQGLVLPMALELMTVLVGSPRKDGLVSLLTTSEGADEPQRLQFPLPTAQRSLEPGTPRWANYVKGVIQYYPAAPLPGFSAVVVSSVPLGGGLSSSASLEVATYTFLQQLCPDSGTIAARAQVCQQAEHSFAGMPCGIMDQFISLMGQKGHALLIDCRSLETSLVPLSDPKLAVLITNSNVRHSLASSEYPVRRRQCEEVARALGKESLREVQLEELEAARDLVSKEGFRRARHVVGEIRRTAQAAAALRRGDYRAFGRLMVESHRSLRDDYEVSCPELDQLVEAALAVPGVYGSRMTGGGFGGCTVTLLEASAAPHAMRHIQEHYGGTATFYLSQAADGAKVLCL
inactive: [1] -0.023 | filanesib -0.201 | zotarolimus 0.012 | idasanutlin -0.106 | alisertib -0.125 | [2] -0.049 | gefitinib -0.005 | [3] 0.036 | lapatinib 0.147 | pictilisib -0.05 | [4] -0.1 | crizotinib -0.041 | [5] 0.037 | [6] -0.088 | duvelisib -0.021 | gandotinib -0.087 | tozasertib -0.013 | [7] 0.056 | doramapimod 0.012 | ispinesib 0.078

FMC1 (UniProt Q96HJ9)
Sequence of UniProt Q96HJ9 (Q96HJ9 whole entry, looked up): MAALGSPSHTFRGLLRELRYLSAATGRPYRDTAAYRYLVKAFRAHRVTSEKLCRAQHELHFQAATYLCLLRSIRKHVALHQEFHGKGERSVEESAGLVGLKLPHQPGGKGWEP
inactive: [1] 0.068 | filanesib -0.037 | zotarolimus -0.101 | idasanutlin -0.091 | alisertib -0.042 | [2] -0.008 | gefitinib 0.06 | [3] 0.023 | lapatinib -0.018 | pictilisib 0.024 | [4] 0.021 | crizotinib 0.195 | [5] -0.157 | [6] 0.082 | duvelisib -0.046 | gandotinib 0.024 | tozasertib -0.058 | [7] -0.018 | doramapimod -0.137 | ispinesib -0.314

GUK1 isoform 2 (UniProt Q16774)
Sequence of UniProt Q16774 (Q16774 whole entry, looked up): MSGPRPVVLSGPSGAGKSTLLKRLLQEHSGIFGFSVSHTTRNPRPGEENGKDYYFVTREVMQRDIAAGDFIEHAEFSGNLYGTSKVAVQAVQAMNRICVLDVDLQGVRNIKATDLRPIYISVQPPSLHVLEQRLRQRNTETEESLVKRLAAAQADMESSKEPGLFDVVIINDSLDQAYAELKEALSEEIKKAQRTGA
inactive: [1] 0.215 | filanesib -0.005 | zotarolimus 0.022 | idasanutlin -0.04 | alisertib -0.048 | [2] 0.155 | gefitinib -0.05 | [3] -0.019 | lapatinib -0.001 | pictilisib 0.017 | [4] 0.13 | crizotinib -0.007 | [5] 0.161 | [6] 0.049 | duvelisib 0.123 | gandotinib -0.03 | tozasertib 0.018 | [7] 0.102 | doramapimod -0.004 | ispinesib 0.012

GYG1 (UniProt P46976)
Sequence of UniProt P46976 (P46976 whole entry, looked up): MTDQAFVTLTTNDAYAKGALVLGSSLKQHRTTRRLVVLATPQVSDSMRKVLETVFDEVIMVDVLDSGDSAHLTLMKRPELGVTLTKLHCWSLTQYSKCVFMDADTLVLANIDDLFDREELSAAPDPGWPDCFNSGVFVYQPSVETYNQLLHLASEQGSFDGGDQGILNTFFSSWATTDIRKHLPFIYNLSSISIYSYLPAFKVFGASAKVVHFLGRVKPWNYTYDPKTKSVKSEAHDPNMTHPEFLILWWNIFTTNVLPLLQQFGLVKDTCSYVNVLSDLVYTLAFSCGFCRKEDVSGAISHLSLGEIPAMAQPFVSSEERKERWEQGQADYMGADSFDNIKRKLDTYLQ
inactive: [1] 0.08 | filanesib 0.124 | zotarolimus 0.036 | idasanutlin 0.15 | alisertib -0.133 | [2] -0.163 | gefitinib -0.028 | [3] -0.195 | lapatinib 0.051 | [4] -0.223 | crizotinib -0.037 | [5] -0.15 | [6] 0.018 | duvelisib -0.057 | gandotinib -0.12 | tozasertib 0.072 | [7] 0.09 | doramapimod 0.072 | ispinesib -0.12
active: pictilisib 0.376

HNRNPH1 (UniProt P31943)
inactive: [1] 0.069 | filanesib 0 | zotarolimus 0.091 | idasanutlin 0.048 | alisertib 0.028 | [2] -0.192 | gefitinib -0.015 | [3] 0.068 | lapatinib 0.046 | pictilisib -0.135 | [4] 0.027 | crizotinib -0.171 | [5] -0.012 | [6] 0.02 | duvelisib -0.026 | gandotinib -0.017 | tozasertib -0.01 | [7] 0.126 | doramapimod -0.012 | ispinesib -0.068

FIS1 (UniProt Q9Y3D6)
Sequence of UniProt Q9Y3D6 (Q9Y3D6 whole entry, looked up): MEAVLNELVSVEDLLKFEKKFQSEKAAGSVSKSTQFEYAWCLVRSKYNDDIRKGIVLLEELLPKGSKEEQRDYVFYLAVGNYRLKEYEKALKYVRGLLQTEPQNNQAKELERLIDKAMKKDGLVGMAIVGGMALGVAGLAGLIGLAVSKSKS
inactive: [1] -0.016 | filanesib -0.008 | zotarolimus 0.153 | idasanutlin -0.047 | alisertib -0.034 | [2] 0.061 | gefitinib -0.025 | [3] 0.069 | lapatinib 0.008 | pictilisib 0.071 | [4] -0.017 | crizotinib 0.045 | [5] 0.037 | duvelisib -0.143 | gandotinib 0.032 | tozasertib 0.079 | [7] 0.071 | doramapimod 0.02 | ispinesib -0.007
active: [6] -0.286

FDXR isoform 7 (UniProt P22570)
Sequence of UniProt P22570 (P22570 whole entry, looked up): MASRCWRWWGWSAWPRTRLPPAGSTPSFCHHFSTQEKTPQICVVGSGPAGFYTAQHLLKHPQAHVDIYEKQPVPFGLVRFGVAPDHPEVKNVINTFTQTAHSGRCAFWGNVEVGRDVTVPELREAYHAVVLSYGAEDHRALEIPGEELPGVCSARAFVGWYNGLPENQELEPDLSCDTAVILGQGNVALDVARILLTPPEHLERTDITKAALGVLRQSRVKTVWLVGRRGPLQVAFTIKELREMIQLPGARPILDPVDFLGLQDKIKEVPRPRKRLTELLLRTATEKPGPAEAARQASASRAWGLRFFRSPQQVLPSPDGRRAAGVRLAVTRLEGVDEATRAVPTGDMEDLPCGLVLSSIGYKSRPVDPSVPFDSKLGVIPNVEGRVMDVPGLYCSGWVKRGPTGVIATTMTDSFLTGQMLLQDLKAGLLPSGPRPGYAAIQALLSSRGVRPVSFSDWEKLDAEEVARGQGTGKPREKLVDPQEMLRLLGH
inactive: [1] -0.005 | filanesib -0.122 | zotarolimus 0.021 | idasanutlin -0.179 | alisertib -0.019 | [2] 0.06 | gefitinib 0.048 | [3] 0.074 | lapatinib -0.057 | pictilisib 0.201 | [4] 0.038 | crizotinib -0.036 | [5] 0.117 | [6] -0.01 | duvelisib 0.11 | gandotinib -0.064 | tozasertib -0.105 | [7] 0.023 | doramapimod -0.013 | ispinesib -0.138

GATD1 (UniProt Q8NB37)
Sequence of UniProt Q8NB37 (Q8NB37 whole entry, looked up): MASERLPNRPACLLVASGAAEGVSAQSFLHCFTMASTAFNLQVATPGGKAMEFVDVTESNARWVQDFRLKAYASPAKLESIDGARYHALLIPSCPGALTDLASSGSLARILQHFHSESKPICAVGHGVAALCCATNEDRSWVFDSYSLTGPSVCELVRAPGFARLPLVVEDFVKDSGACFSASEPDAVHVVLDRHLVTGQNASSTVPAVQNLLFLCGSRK
inactive: [1] -0.104 | filanesib 0.022 | zotarolimus -0.004 | idasanutlin -0.038 | alisertib -0.001 | [2] 0.018 | gefitinib -0.014 | [3] 0.052 | lapatinib -0.064 | pictilisib 0.08 | [4] -0.026 | crizotinib 0.023 | [5] -0.256 | [6] 0.012 | duvelisib 0.124 | gandotinib 0.052 | tozasertib -0.075 | [7] 0.033 | doramapimod 0.163 | ispinesib -0.005
